This is one part of a sample in which hits are shown more often than they occur.
GIRK2 activator: activators of NPY4-receptor-primed GIRK2 channels, summary, cell-based, HEK293, thallium flux; AID 1259324, 2017; G protein-activated inward rectifier potassium channel 2 (Homo sapiens), P48051; HEK293 GIRK2/NPY4 cells, thallium flux fluorescence; activation (% efficacy), % for hits at 37.5 µM; 34,000 tested, under 10 active;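 active means primary screen hit, no activity in plain HEK293 cells, and in GIRK2-only cells above 5% efficacy rising with concentration; inactive means the rest, including fluorescent compounds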;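 further: efficacy is normalized control-subtracted fluorescence 15 s after thallium addition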
AMPAR-TARP mod: modulators of GluA2-stargazin AMPA receptor complexes, primary screen, cell-based, membrane potential dye; Voltage-dependent calcium channel gamma-2 subunit (Mus musculus) + Glutamate receptor 2 …; HEK293 GluA2+stargazin, membrane potential dye (FDSS), glutamate EC50; hits were called plate by plate, in both directions; calls only at 30 µM; 40,000 compounds, 3.5% hits; AID 1259245, 2017;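 active means any of four per-well response measures lying three or more SD from its plate-wide compound average, in either direction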
Target sequence (O88602 whole entry, looked up): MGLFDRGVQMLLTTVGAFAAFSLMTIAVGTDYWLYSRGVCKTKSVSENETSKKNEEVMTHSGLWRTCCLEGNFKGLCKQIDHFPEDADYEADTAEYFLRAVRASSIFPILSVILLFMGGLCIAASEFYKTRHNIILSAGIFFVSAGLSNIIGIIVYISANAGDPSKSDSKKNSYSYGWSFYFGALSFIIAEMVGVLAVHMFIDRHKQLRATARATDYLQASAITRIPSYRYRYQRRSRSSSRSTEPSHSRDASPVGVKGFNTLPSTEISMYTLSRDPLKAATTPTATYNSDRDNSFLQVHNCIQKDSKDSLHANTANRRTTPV
Target sequence (P19491 whole entry, looked up): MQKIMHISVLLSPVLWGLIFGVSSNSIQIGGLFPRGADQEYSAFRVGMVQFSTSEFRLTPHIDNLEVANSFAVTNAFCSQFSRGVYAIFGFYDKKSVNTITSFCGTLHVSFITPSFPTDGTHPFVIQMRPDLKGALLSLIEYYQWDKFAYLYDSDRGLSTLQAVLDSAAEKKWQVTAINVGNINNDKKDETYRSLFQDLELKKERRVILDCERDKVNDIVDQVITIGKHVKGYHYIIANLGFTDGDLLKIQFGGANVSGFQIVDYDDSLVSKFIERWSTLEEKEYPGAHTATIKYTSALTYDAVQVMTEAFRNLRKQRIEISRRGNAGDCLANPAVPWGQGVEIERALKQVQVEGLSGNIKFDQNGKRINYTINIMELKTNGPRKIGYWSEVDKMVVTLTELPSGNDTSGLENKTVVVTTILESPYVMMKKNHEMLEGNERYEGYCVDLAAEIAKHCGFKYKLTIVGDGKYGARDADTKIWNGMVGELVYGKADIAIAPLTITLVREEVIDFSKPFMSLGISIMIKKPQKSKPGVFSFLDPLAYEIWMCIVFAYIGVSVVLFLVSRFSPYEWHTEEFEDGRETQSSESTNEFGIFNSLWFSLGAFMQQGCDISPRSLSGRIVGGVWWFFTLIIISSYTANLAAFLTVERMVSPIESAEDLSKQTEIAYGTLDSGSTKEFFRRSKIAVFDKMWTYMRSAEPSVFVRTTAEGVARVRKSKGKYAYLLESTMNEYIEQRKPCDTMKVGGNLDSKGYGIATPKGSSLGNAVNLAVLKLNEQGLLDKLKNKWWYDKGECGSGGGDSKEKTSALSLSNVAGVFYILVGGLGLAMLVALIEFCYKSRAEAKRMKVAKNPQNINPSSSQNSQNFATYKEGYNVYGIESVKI
Calls only; . = inactive; / = no result given; + = active, no number.

SMILES | GIRK2 activator | AMPAR-TARP mod
COc1cc([N+](=O)[O-])cc2sc(NC(=O)c3ccc(S(=O)(=O)N(C)C4CCCC4)cc3)nc12 | / | +
NC(=O)C1CCN(c2oc(-c3ccccc3)nc2S(=O)(=O)c2ccc(Cl)cc2)CC1 | . | .
CCc1cccc(CC)c1NC(=O)/C=C/c1ccc(OC)cc1OC | . | .
CC(=O)Nc1ccc(NC(=O)CSc2ccc(S(=O)(=O)C(F)(F)F)cc2[N+](=O)[O-])cc1 | / | .
COC(=O)c1sccc1S(=O)(=O)N(CC(=O)Nc1ccccc1OC)c1ccccc1 | . | .
COc1cc(NS(=O)(=O)c2ccc3c(c2)CCCC3)ccc1N1CCCCC1=O | . | +
O=C(c1nc2ccccc2s1)N(CCc1ccccc1)Cc1ccccn1 | . | +
COc1ccc(-c2c(NC(=O)c3ccco3)sc3ccccc3c2=O)cc1OC | . | +
CC(C)S(=O)(=O)c1ccc(CC(=O)N2CCC(c3cccs3)CC2)cc1 | . | .
Cc1nc2c(c(=O)c3ccccc3n2C)c(=O)n1C1CCCCCC1 | / | +
CC(C)(C)c1cc(NC(=O)C2COCC(=O)N2Cc2ccccc2)on1 (stereo not given) | . | +
O=C(NCCN1CCN(c2ccc(Cl)cc2)CC1)C(=O)NC1CCCCCC1 | . | .
Cc1cccc(Cn2c(=O)c3nscc3n(CC(=O)Nc3ccccc3C)c2=O)c1 | . | .
COc1ccc(C(=O)Nc2nnc(-c3cc4cccc(OC)c4o3)o2)cc1OC | / | +
COc1ccc(CCn2c(C)nc3c(c(=O)c4ccccc4n3C)c2=O)cc1OC | / | .
COc1ccc(S(=O)(=O)N2CCN(c3ccc(-c4cccs4)nn3)CC2)cc1OC | . | .
CC(=O)Nc1ccc(S(=O)(=O)NCCCN2CCN(c3ccccc3)CC2)c(C)c1 | / | .
COc1ccc(-c2nnc(NC(C)=O)o2)cc1OC | . | +
O=S(=O)(Nc1ccc(Br)cc1)N1CCOCC1 | / | .
CC(C)CNC(=O)c1cc2c(=O)n(C)c(=O)n(C)c2s1 | . | .
Cc1cc(NC(=O)c2ccc([N+](=O)[O-])c(C)c2)ccc1N1CCCCC1=O | . | .
Cc1cc(-c2nnc(NC(=O)c3nc4ccccc4s3)o2)nn1C | . | +
O=C(Nc1cc(-c2ccccc2)nn1CCO)c1ccsc1 | . | .
CN1CCN(C(=O)c2cc3c(=O)n(C)c(=O)n(C)c3s2)CC1 | . | +
c1ccc(N2CCN(c3nc(NCc4ccco4)c4ccccc4n3)CC2)cc1 | / | .
SMILES | GIRK2 activator | AMPAR-TARP mod
COc1ccc(CNC(=O)Cn2cc(-c3ccccc3)c(N(C)C)n2)cc1 | . | /
CCOC(CNC(=O)C(=O)Nc1ccc(N2CCCCS2(=O)=O)cc1)OCC | / | +
O=C(c1ccc(Br)o1)N(C(=O)N1CCCCC1)c1cccc(Cl)c1 | . | .
O=C(Nc1ccc2c(c1)OCO2)c1ccc(S(=O)(=O)NCc2ccco2)o1 | . | .
CCC(=O)N1CCN(c2ccc(Nc3ccccn3)nn2)CC1 | . | .
COc1ccc(S(=O)(=O)CCC(=O)Nc2ccccc2Oc2ccccc2)cc1 | . | .
COCC(=O)Nc1ccc(CC(=O)N2CCCC2)cc1 | . | .
COc1ccc(C(=O)Nc2ccc(CC(=O)N3CCOCC3)cc2)c(OC)c1OC | . | .
O=C(Cc1csc(SCC(=O)c2cccs2)n1)Nc1ccc(F)cc1 | . | /
CCCCN1CC(c2nc3ccccc3n2Cc2c(F)cccc2Cl)CC1=O (stereo not given) | / | +
CC(=O)c1ccc(N2CCN(C(=O)c3ccc(Cn4c(=O)[nH]c5ccccc5c4=O)cc3)CC2)cc1 | . | .
Cc1ccc(C)c(Cn2c(C3CC(=O)N(c4ccccc4)C3)nc3ccccc32)c1 (stereo not given) | / | +
CC(C)C(=O)Nc1ccc(SCC(=O)NCc2ccc3c(c2)OCO3)nn1 | . | .
CC(=O)Nc1ccc(S(=O)(=O)N2CCN(c3c(C)cccc3C)CC2)cc1 | / | .
Cc1c(Cl)cccc1NC(=O)C(=O)NCC(c1cccc2ccccc12)N(C)C (stereo not given) | . | /
COc1ccc(S(=O)(=O)NCC(O)c2ccc(C(F)(F)F)cc2)c(C)c1 (stereo not given) | . | +
O=C(c1cc2ccccc2o1)N(C(=O)N1CCCCC1)c1ccc(Cl)cc1 | / | .
CCc1ccc(-c2cc3c(=O)n(Cc4nc(-c5ccc(OC)cc5OC)no4)ccn3n2)cc1 | . | .
CN(C1CCCC1)S(=O)(=O)c1ccc(C(=O)Nc2ccc3c(c2)OCO3)cc1 | / | .
COC(=O)c1ccccc1N=Nc1c(N)[nH]n(-c2ccccc2)c1=O | / | +
Cc1nn(C(C)(C)C)c(OC(=O)c2ccccc2Br)c1S(=O)(=O)c1ccccc1 | / | +
COc1ccc(OC)c(-c2nnc(NC(=O)c3ccnn3C)o2)c1 | . | /
COc1ccc(F)cc1S(=O)(=O)NCCOc1ccc(-c2ccco2)nn1 | . | .
COc1ccc(Cl)cc1S(=O)(=O)N1CCCCCC1 | / | +
COc1cc(OC)cc(C(=O)Nc2cc3c4c(c2)CCN4C(=O)CC3)c1 | . | .
SMILES | GIRK2 activator | AMPAR-TARP mod
COc1ccc(NC(=O)C(=O)NCC(c2cccc3ccccc23)N2CCOCC2)cc1 (stereo not given) | / | .
O=C(Cc1csc(Nc2ccc(Cl)cn2)n1)N1CCCc2ccccc21 | . | .
COc1cccc(OC)c1C(=O)Nc1ccc2c(c1)CCCN2S(C)(=O)=O | / | .
CCNc1cc(C)nc(NCCNS(=O)(=O)c2cccs2)n1 | . | .
CCOC(=O)c1scc(-c2ccc(C)cc2)c1S(=O)(=O)Nc1ccc2c(c1)OCCO2 | . | +
Cc1cc(C)n(CC(=O)NCCOc2ccc(F)cc2)n1 | / | .
CCOC(=O)c1c(NC(=O)COc2cccc3c2CCN(Cc2ccc(Br)cc2)C3=O)sc2c1CCC2 | / | +
COc1ccc(-n2nnnc2SCCC(=O)Nc2nccs2)cc1 | . | .
O=C(Nc1ccc(F)cc1F)c1ccc(=O)n(Cc2ccc(C(F)(F)F)cc2)c1 | . | +
COc1ccc(-c2[nH]ncc2-c2nc(-c3cccs3)no2)cc1OC | . | .
CCOc1ccccc1NC(=O)COc1ccccc1C(C)C | . | .
CC(O)(CNC(=O)Nc1ccc(Cl)c(Cl)c1)c1ccc2c(c1)OCO2 (stereo not given) | . | +
Cn1c(=O)c2c(SCC(=O)NCCc3ccccc3)ccnc2n(C)c1=O | . | .
Cc1ccccc1N1C(=O)CC(c2cn(Cc3ccccc3)c3ccccc23)C1=O (stereo not given) | / | +
CCCCn1c(C2CC(=O)N(c3ccc(C)c(Cl)c3)C2)nc2ccccc21 (stereo not given) | / | +
CC1=NN(c2ccccc2)C(=O)C1C(=O)c1ccc(S(=O)(=O)N(C)C)cc1 (stereo not given) | . | .
CCOc1ccc(-c2nnc(NC(=O)CC)o2)cc1OCC | . | +
O=C(c1ccccc1Oc1ccccc1)N1CCC(c2cccs2)CC1 | . | .
O=C(Nc1sc2ccccc2c(=O)c1-c1ccc(Br)cc1)c1ccco1 | . | .
COc1cc(OC)cc(C(=O)Nn2cnc3c(cnn3C(C)(C)C)c2=O)c1 | . | .
CS(=O)(=O)c1ccc(CC(=O)Nc2nc(-c3ccc(Oc4ccccc4)cc3)cs2)cc1 | / | .
COCC(C)NC(=O)c1cc2c(=O)n(C)c(=O)n(C)c2s1 (stereo not given) | . | .
Cc1cc(=O)[nH]c(-n2nc(C3CC3)cc2NC(=O)CCc2ccccc2)n1 | . | .
O=C(Nc1ccccc1C(F)(F)F)N(Cc1ccccn1)Cc1ccco1 | . | /
O=C(NCc1ccco1)C1CCN(c2ccc(-c3ccc(F)cc3)nn2)CC1 | . | .

High-throughput results deposited in PubChem BioAssay by several laboratories.
